Several values for one entry are separate records, joined by “and”; a condition that tells them apart may be missing. Identical values can stand only once. Some compounds were tested as several samples or in several runs, with calls that do not always agree. Activity calls are given as the source filed them. The calls were made as follows: active = hit-call score of the fitted dose curve at least 0.9, where 1 is the maximum; inactive = score below 0.9.
Assays:
[1] = read-out: Human Leukocyte Antigen - DR isotype (HLADR), HLA-DRA (gene 3122); assay: BSK_BE3C_HLADR: BioMAP Diversity Plus: BE3C Assay for Human Leukocyte Antigen - DR isotype (HLADR) Biomarker Activity (AID 2283032); details: primary human bronchial epithelial cells; actives raise or lower the signal
How it was run: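 Signal came from an ELISA for HLA-DR in human bronchial epithelial primary cells harvested 24 h after treatment; gain- and loss-of-signal fitting used DMSO controls as reference.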

[2] = read-out: Vascular cell adhesion molecule 1 (VCAM1), VCAM1 (gene 7412); assay: BSK_4H_VCAM1: BioMAP Diversity Plus: 4H Assay for Vascular cell adhesion molecule 1 (VCAM1) Biomarker Activity (AID 2283033); details: primary human endothelial cells (HUVEC); actives raise or lower the signal
How it was run: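 Endpoint derived from bidirectional fitting against DMSO controls of VCAM-1 ELISA signal in umbilical vein endothelial cells sampled at 24 h following treatment.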

[3] = read-out: Interferon-gamma inducible Protein 10 (IP10), CXCL10 (gene 3627); assay: BSK_BE3C_IP10: BioMAP Diversity Plus: BE3C Assay for Interferon-gamma inducible Protein 10 (IP10) Biomarker Activity (AID 2283034); details: primary human bronchial epithelial cells; actives raise or lower the signal
How it was run: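 Using primary human bronchial epithelial cultures, the assay captures IP-10 by ELISA one day (24 h) after exposure. Parallel SRB staining of total protein flags overt cytotoxicity. Fits run bidirectionally relative to DMSO.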

[4] = read-out: Monokine induced gamma interferon (MIG), CXCL9 (gene 4283); assay: BSK_BE3C_MIG: BioMAP Diversity Plus: BE3C Assay for Monokine induced gamma interferon (MIG) Biomarker Activity (AID 2283035); details: primary human bronchial epithelial cells; actives raise or lower the signal
How it was run: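 Primary human bronchial epithelial cells treated for 24 h; MIG levels measured by ELISA, fitted bidirectionally versus DMSO. Parallel SRB total-protein staining assessed cytotoxicity.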

[5] = read-out: Transforming growth factor beta 1 (TGFb1), TGFB1 (gene 7040); assay: BSK_BE3C_TGFb1: BioMAP Diversity Plus: BE3C Assay for Transforming growth factor beta 1 (TGFb1) Biomarker Activity (AID 2283036); details: primary human bronchial epithelial cells; actives raise or lower the signal
How it was run: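 In this human primary bronchial epithelial system, an ELISA quantified TGF-b1 one day after dosing. Endpoint changes in either direction were fitted relative to DMSO.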

[6] = read-out: Plasminogen activator inhibitor-1 (PAI1), SERPINE1 (gene 5054); assay: BSK_BE3C_PAI1: BioMAP Diversity Plus: BE3C Assay for Plasminogen activator inhibitor-1 (PAI1) Biomarker Activity (AID 2283037); details: primary human bronchial epithelial cells; actives raise or lower the signal
How it was run: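 PAI-1 biomarker levels in treated human bronchial epithelial cells are determined by ELISA at 24 h. Both increases and decreases relative to DMSO are fitted.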

[7] = read-out: urokinase plasminogen activator (uPA), PLAU (gene 5328); assay: BSK_BE3C_uPA: BioMAP Diversity Plus: BE3C Assay for urokinase plasminogen activator (uPA) Biomarker Activity (AID 2283038); details: primary human bronchial epithelial cells; actives raise or lower the signal
How it was run: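 Human primary bronchial epithelial cells were exposed to chemical for 24 h, then uPA levels were measured by ELISA. Responses were fitted bidirectionally against DMSO as negative control and baseline. Parallel SRB staining of total protein gauged overt cytotoxicity.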

[8] = read-out: Interleukin-6 (IL6), IL6 (gene 3569); assay: BSK_CASM3C_IL6: BioMAP Diversity Plus: CASM3C Assay for Interleukin-6 (IL6) Biomarker Activity for (AID 2283040); details: primary human coronary artery smooth muscle cells; actives raise or lower the signal
[9] = read-out: Tissue plasminogen activator (tPA), PLAT (gene 5327); assay: BSK_BE3C_tPA: BioMAP Diversity Plus: BE3C Assay for Tissue plasminogen activator (tPA) Biomarker Activity (AID 2283041); details: primary human bronchial epithelial cells; actives raise or lower the signal
How it was run: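 Bidirectional curve fitting relative to DMSO defined activity, with tPA detected by ELISA in chemically treated human bronchial epithelial primary cells at 24 hours.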

[10] = read-out: Interleukin-8 (IL8), CXCL8 (gene 3576); assay: BSK_CASM3C_IL8: BioMAP Diversity Plus: CASM3C Assay for Interleukin-8 (IL8) Biomarker Activity (AID 2283042); details: primary human coronary artery smooth muscle cells; actives raise or lower the signal;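 also: IL-8 protein level quantified by ELISA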
[11] = read-out: Human Leukocyte Antigen - DR isotype (HLADR), HLA-DRA (gene 3122); assay: BSK_CASM3C_HLADR: BioMAP Diversity Plus: CASM3C Assay for Human Leukocyte Antigen - DR isotype (HLADR) Biomarker Activity (AID 2283043); details: primary human coronary artery smooth muscle cells; actives raise or lower the signal;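 also: cell-surface HLA-DR protein level quantified by ELISA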
[12] = read-out: Macrophage colony-stimulating factor (MCSF), CSF1 (gene 1435); assay: BSK_CASM3C_MCSF: BioMAP Diversity Plus: CASM3C Assay for Macrophage colony-stimulating factor (MCSF) Biomarker Activity (AID 2283044); details: primary human coronary artery smooth muscle cells; actives raise or lower the signal;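 also: M-CSF protein amount quantified by ELISA after 24 h exposure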
[13] = read-out: Low-density lipoprotein receptor (LDLR), LDLR (gene 3949); assay: BSK_CASM3C_LDLR: BioMAP Diversity Plus: CASM3C Assay for Low-density lipoprotein receptor (LDLR) Biomarker Activity (AID 2283045); details: primary human coronary artery smooth muscle cells; actives raise or lower the signal;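 also: LDLR protein level on the cell surface quantified by ELISA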
[14] = read-out: Monocyte Chemoattractant Protein-1 (MCP1), CCL2 (gene 6347); assay: BSK_CASM3C_MCP1: BioMAP Diversity Plus: CASM3C Assay for Monocyte Chemoattractant Protein-1 (MCP1) Biomarker Activity (AID 2283046); details: primary human coronary artery smooth muscle cells; actives raise or lower the signal;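 also: MCP-1 level quantified by ELISA 24 h after dosing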
[15] = BSK_CASM3C_Proliferation: Cell Proliferation Assessment in the BioMAP Diversity Plus: CASM3C Assay (AID 2283047); details: primary human coronary artery smooth muscle cells;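 also: sulforhodamine B total protein stain as relative cell number at 560 nm; sub-confluent cells exposed 48 h before staining; fitted both ways against DMSO so gain or loss of cell number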
[16] = read-out: Monokine induced gamma interferon (MIG), CXCL9 (gene 4283); assay: BSK_CASM3C_MIG: BioMAP Diversity Plus: CASM3C Assay for Monokine induced gamma interferon (MIG) Biomarker Activity (AID 2283048); details: primary human coronary artery smooth muscle cells; actives raise or lower the signal
[17] = read-out: serum amyloid A (SAA), SAA1 (gene 6288); assay: BSK_CASM3C_SAA: BioMAP Diversity Plus: CASM3C Assay for serum amyloid A (SAA) Biomarker Activity (AID 2283049); details: primary human coronary artery smooth muscle cells; actives raise or lower the signal;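 also: SAA protein level quantified by ELISA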
[18] = BSK_CASM3C_SRB: Viability Assessment in the BioMAP Diversity Plus: CASM3C Assay (AID 2283050); details: primary human coronary artery smooth muscle cells
[19] = read-out: Thrombomodulin, THBD (gene 7056); assay: BSK_CASM3C_Thrombomodulin: BioMAP Diversity Plus: CASM3C Assay for Thrombomodulin Biomarker Activity (AID 2283051); details: primary human coronary artery smooth muscle cells; actives raise or lower the signal;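 also: thrombomodulin protein level measured by ELISA 24 h after dosing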
[20] = read-out: Urokinase-type plasminogen activator receptor (uPAR), PLAUR (gene 5329); assay: BSK_BE3C_uPAR: BioMAP Diversity Plus: BE3C Assay for Urokinase-type plasminogen activator receptor (uPAR) Biomarker Activity (AID 2283039); details: primary human bronchial epithelial cells; actives raise or lower the signal
How it was run: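 A uPAR ELISA serves as the readout, taken 24 h after treating primary human bronchial epithelial cells. Responses in either direction are fitted against DMSO, which defines baseline activity.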

Measured: AC50

CCCCC=O
not listed: [20]
inactive: all other assays above

OCCN1CN(CCO)CN(CCO)C1
active: [1] 35.5 µM | [2] 29.8 µM | [12] 5 µM | [13] 0.17 µM | [18] 20 µM
not listed: [20]
inactive: all other assays above

CC(C)(C)c1ccc(O)c(O)c1
active: [2] 17.1 µM | [19] 20 µM
not listed: [10] | [15] | [20]
inactive: all other assays above

CCCCCc1ccc(O)cc1
active: [1] 27.2 µM | [2] 24.9 µM | [3] 16.6 µM | [4] 32.8 µM | [5] 20 µM | [6] 20 µM | [7] 27.2 µM | [8] 20 µM | [9] 11.6 µM | [10] 20 µM | [11] 12.8 µM | [12] 14.6 µM | [13] 10.4 µM | [14] 14 µM | [15] 11.6 µM | [16] 15.4 µM | [17] 12.7 µM | [18] 15.9 µM | [19] 34 µM

CCCCCCCCCCCCCCC
not listed: [20]
inactive: all other assays above

Oc1ccc(Cc2ccccc2O)cc1
inactive: [1] | [2] | [3] | [4] | [6] | [7] | [20] | [8] | [9] | [10] | [11] | [12] | [13] | [14] | [15] | [16] | [17] | [18] | [19]
active: [11] 10.8 µM

CCCCCCCCCCCCOS(=O)(=O)O
active: [1] 26.2 µM | [3] 12.5 µM | [4] 26.4 µM | [5] 28.7 µM | [6] 33.3 µM | [7] 31.6 µM | [9] 27.5 µM
not listed: [14] | [17] | [20]
inactive: all other assays above

O=S(=O)(O)C(F)(F)C(F)(F)C(F)(F)C(F)(F)C(F)(F)C(F)(F)C(F)(F)C(F)(F)C(F)(F)C(F)(F)F
inactive: [2] | [4] | [7] | [20] | [8] | [9] | [10] | [11] | [12] | [13] | [14] | [15] | [16] | [18] | [19]
active: [1] 18.2 µM and 15.8 µM | [3] 13.3 µM and 12 µM | [6] 7.29 µM and 5.4 µM | [20] 21.5 µM | [12] 13.3 µM | [16] 8.66 µM | [17] 13.3 µM and 20.4 µM | [19] 13.3 µM

C=COC(=O)C(C)(C)CCCCCC
active: [1] 24.8 µM | [2] 30.2 µM | [3] 33.5 µM | [6] 29.4 µM | [7] 20 µM | [8] 32 µM | [9] 20 µM | [11] 35.9 µM | [12] 32 µM | [14] 20 µM | [15] 37.8 µM | [16] 32.6 µM | [18] 31.9 µM
inactive: [4] | [5] | [10] | [13] | [17] | [19]

CCCCCCCCCCCC
active: [1] 5.83 µM and 5.29 µM | [2] 33.4 µM and 32.1 µM | [3] 7.03 µM and 6.14 µM | [4] 9 µM and 9.5 µM | [6] 9.17 µM and 6.53 µM
not listed: [5]
inactive: all other assays above

— PubChem BioAssay (EPA / NIEHS)
